The text below walks through data of PubChem BioAssay (NCI).

Among the test systems are NCI-H23 lung; NCI-H226 lung; NCI-H322M lung; HOP-62 NSCLC; NCI-H460 lung; HOP-92 NSCLC; NCI-H522 lung; A549/ATCC NSCLC; 786-0 renal; COLO 205 colon; DU-145 prostate; K-562 leukemia; MALME-3M melanoma; MDA-MB-231 breast; RXF 393 renal; SF-268 CNS; SF-295 CNS; SF-539 CNS; UACC-257 melanoma; M14 melanoma.
Experiment in all cases: NCI-60 one-dose screen, 48 h (100 = growth as untreated, 0 = no growth, -100 = all killed)
What all share (conditions): 10 µM unless noted

About 83,000 compounds went through this panel and 20% of them were active in at least one assay; those are over-represented in the sample as a whole.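 Interpretation: 100, growth as untreated; towards 0, rising growth inhibition; 0, no net growth; 0 to -100, cell death. Compounds scoring below 10 were considered active.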 A number with no mark means an inactive call. Calls of active or inactive are those of the source.

With `[Cl-].[Rh+3].c1ccc(-c2ccnc3c2ccc2c(-c4ccccc4)ccnc23)cc1.c1ccc(-c2ccnc3c2ccc2c(-c4ccccc4)ccnc23)cc1.c1ccc(-c2ccnc3c2ccc2c(-c4ccccc4)ccnc23)cc1`, the growth with NCI-H23 lung is 86.6%; in the assay with NCI-H226 lung, 107%; with NCI-H322M lung, 105%; in the assay on HOP-62 NSCLC, 92%; in the assay with NCI-H460 lung, 92.4%; in the assay on HOP-92 NSCLC, 80.9%. For the same compound, the growth was 42.1% with NCI-H522 lung; -0.367% (active) in the assay with A549/ATCC NSCLC; 84.8% with 786-0 renal; 64.6% in the assay with COLO 205 colon; 126% with DU-145 prostate; 34.7% in the assay with K-562 leukemia. In addition, the growth in the assay with MALME-3M melanoma was 94.3%; in the assay with MDA-MB-231 breast, 93.6%; in the assay on RXF 393 renal, 22.1%; with SF-268 CNS, 95%; in the assay with SF-295 CNS, 69.5%; in the assay with SF-539 CNS it was -5.79% (active). Moreover, the growth with UACC-257 melanoma was 63.6%; in the assay with M14 melanoma it was 45.7%.
`O=C1C=CC(=O)N1c1cccc2c1CCCC2`: the growth in the assay with NCI-H23 lung was 106%; with NCI-H226 lung, 96.4%; in the assay on NCI-H322M lung, 91.9%; in the assay with HOP-62 NSCLC it was 105%; in the assay with NCI-H460 lung, 109%; in the assay with HOP-92 NSCLC it was 84.2%. In addition, the growth in the assay with NCI-H522 lung was 11.6%; in the assay with A549/ATCC NSCLC, 104%; in the assay with 786-0 renal, 105%; in the assay with COLO 205 colon it was 49.1%; in the assay on DU-145 prostate, 103%; with K-562 leukemia it was 57.1%. The growth with MALME-3M melanoma was 85.5%; in the assay on MDA-MB-231 breast, 106%; with RXF 393 renal it was 94.1%; in the assay with SF-268 CNS, 101%; in the assay with SF-295 CNS it was 90.6%; in the assay on SF-539 CNS it was 105%. For the same compound, the results for the growth in the assay on UACC-257 melanoma and with M14 melanoma were 103% and 110%, respectively.
`CCCOC(=O)c1nc(N(CC2CCCCC2)C(=O)NC)sc1/N=C/c1ccccc1`: the growth is 31.1% with NCI-H23 lung; 56.8% in the assay on NCI-H226 lung; 57.9% in the assay on NCI-H322M lung; 25.5% in the assay with HOP-62 NSCLC; 2.34% (active) with NCI-H460 lung; 15.5% in the assay with HOP-92 NSCLC. Besides, the growth in the assay with NCI-H522 lung was -18.4% (active); in the assay with A549/ATCC NSCLC it was 13.6%; in the assay with 786-0 renal, 9.27% (active); in the assay on COLO 205 colon, 18.6%; in the assay on DU-145 prostate it was 44.7%; in the assay on K-562 leukemia, 2.2% (active). Besides, the growth was 12.4% in the assay on MALME-3M melanoma; -8.78% (active) with RXF 393 renal; 32% with SF-268 CNS; 15.1% in the assay on SF-295 CNS; -27.9% (active) with SF-539 CNS; 37.5% with UACC-257 melanoma. In the assay with M14 melanoma, the growth is 6.82% (active).
On to `COc1ccc(C(Cn2ccnc2)Sc2ccc(Cl)c(Cl)c2)cc1` (stereo not drawn), for which the growth with NCI-H23 lung was 82.8%; in the assay on NCI-H226 lung it was 69.7%; in the assay with NCI-H322M lung, 91.3%; in the assay with HOP-62 NSCLC, 85.5%; in the assay on NCI-H460 lung it was 78.2%; with HOP-92 NSCLC, 50.7%. Also, the growth was 60.2% in the assay with NCI-H522 lung; 88.1% in the assay on A549/ATCC NSCLC; 77.8% with 786-0 renal; 87.6% in the assay on COLO 205 colon; 100% with DU-145 prostate; 56.2% in the assay on K-562 leukemia. For the same compound, the growth in the assay with MALME-3M melanoma is 96.1%; in the assay with MDA-MB-231 breast, 79.1%; in the assay on SF-268 CNS, 90.9%; with SF-539 CNS, 95.6%; with UACC-257 melanoma it was 92.1%; with M14 melanoma, 71.6%.
As for `O=C(c1ccccc1)C(Br)[N+](=O)[O-]` (stereo not drawn), the growth is 99.8% in the assay with NCI-H23 lung; 101% in the assay with NCI-H226 lung; 101% in the assay with NCI-H322M lung; 73.6% with HOP-62 NSCLC; 101% in the assay on NCI-H460 lung; 103% with HOP-92 NSCLC. Also, the growth with NCI-H522 lung is 64.4%; in the assay with A549/ATCC NSCLC, 69.6%; in the assay on 786-0 renal, 106%; with COLO 205 colon, 86.8%; in the assay on DU-145 prostate it was 105%; in the assay on K-562 leukemia, 25.8%. Further, the growth is 54.4% in the assay with MALME-3M melanoma; 93.2% with MDA-MB-231 breast; 117% in the assay on RXF 393 renal; 102% in the assay with SF-268 CNS; 101% in the assay on SF-295 CNS; 79% in the assay with UACC-257 melanoma. Besides, in the assay on M14 melanoma, the growth is 84.3%.
Regarding `CCC1C[N+]2=C(c3cc(OC)c(OC)cc3CC2)c2c1cc1n2CCc2cc(OC)c(OC)cc2-1` (stereo not drawn), the growth was 43% in the assay on NCI-H23 lung; 65.7% in the assay with NCI-H226 lung; 98.6% in the assay with NCI-H322M lung; 55.9% in the assay with HOP-62 NSCLC; 21.5% in the assay with NCI-H460 lung; -2.62% (active) in the assay on HOP-92 NSCLC. The growth with NCI-H522 lung is 17%; with A549/ATCC NSCLC, 56.9%; in the assay with 786-0 renal, 66.3%; in the assay with COLO 205 colon it was -35.4% (active); in the assay on DU-145 prostate, 49%; in the assay on K-562 leukemia, 21.5%. Besides, the growth in the assay on MALME-3M melanoma is 29.9%; in the assay with MDA-MB-231 breast, 46.1%; in the assay on RXF 393 renal, 88.7%; with SF-268 CNS, 33.3%; in the assay on SF-295 CNS, 63.6%; in the assay on SF-539 CNS it was 31.9%. The growth in the assay with M14 melanoma is 36.1%.
In the case of `CCc1cnc2ccccc2c1/C=C/c1ccc(N(C)C)cc1`, the growth is 65.2% with NCI-H23 lung; 74.5% in the assay with NCI-H226 lung; 71.6% with NCI-H322M lung; 47.4% with HOP-62 NSCLC; 30.8% in the assay on NCI-H460 lung; 60.1% in the assay with HOP-92 NSCLC. The growth with NCI-H522 lung was 23.3%; in the assay on A549/ATCC NSCLC it was 33%; in the assay with 786-0 renal it was 44%; in the assay with COLO 205 colon, 41.5%; in the assay on DU-145 prostate it was 68.4%; in the assay on K-562 leukemia, 13%. Also, the growth in the assay with MALME-3M melanoma was 50.7%; in the assay with MDA-MB-231 breast, 38.8%; in the assay with RXF 393 renal it was 63%; with SF-268 CNS, 57.4%; in the assay with SF-295 CNS, 26%; in the assay with UACC-257 melanoma it was 56.4%. Further, the growth in the assay with M14 melanoma is 28.2%.
Regarding `Cc1oc2c(C)c3oc(=O)cc(C)c3cc2c1CCl`, the growth with NCI-H23 lung is 84.9%; with NCI-H226 lung, 75.5%; with NCI-H322M lung, 75.9%; in the assay on HOP-62 NSCLC, 92.3%; in the assay on NCI-H460 lung it was 91.8%; in the assay with HOP-92 NSCLC, 58.5%. The growth in the assay with NCI-H522 lung is 54.7%; with A549/ATCC NSCLC, 88.5%; in the assay on 786-0 renal, 84.2%; with COLO 205 colon, 83.8%; with DU-145 prostate, 72.8%; with K-562 leukemia, 59%. Also, the growth was 95.8% with MALME-3M melanoma; 81.7% with MDA-MB-231 breast; 83.6% in the assay with RXF 393 renal; 75.9% in the assay with SF-268 CNS; 87% in the assay with SF-295 CNS; 88.9% in the assay with UACC-257 melanoma. The growth in the assay on M14 melanoma was 93.2%.
